# Where “and” joins values, the source holds several entries; their conditions need not be identical. Identical values can stand only once. Calls of active or inactive are those of the source. Unless noted, how the calls were made is not given here.
# Experiments:
# [1] = test system: XIP peptide (Xip251-270) binding; experiment: small-molecule binders of XIP peptide, primary screen, biochemical, small-molecule microarray, fluorescence 635/667 nm, 0.1 µg/mL protein (AID 1182); conditions: fluorescent protein binding, 635 nm, higher = more signal, called active from +8 up or from −8 down
# XIP peptide (Xip251-270) = experiment: small-molecule binders of XIP peptide, primary screen, biochemical, small-molecule microarray, fluorescence 635/667 nm, 0.5 µg/mL protein (AID 1183); conditions: small-molecule microarray binding, fluorescence 635 nm; higher = more signal
# [2] = Plasmodium falciparum growth inhibition, primary screen, strain 3D7, DAPI fluorescence, 100 nL (AID 1184);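 further: parasites grown inside human red blood cells in medium with human serum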; conditions: P. falciparum 3D7 growth, 3 d, higher = more signal
# [3] = biological target: Homeobox protein Hox-A13 (Mus musculus) (UniProt Q62424); experiment: inhibitors of HoxA13-DNA binding, primary screen, biochemical, fluorescence polarization, labeled oligonucleotide (AID 1185); conditions: 15 min, higher = more signal, called active from +8 up or from −8 down
# Sequence of Homeobox protein Hox-A13 (Mus musculus) (Q62424 whole entry, looked up): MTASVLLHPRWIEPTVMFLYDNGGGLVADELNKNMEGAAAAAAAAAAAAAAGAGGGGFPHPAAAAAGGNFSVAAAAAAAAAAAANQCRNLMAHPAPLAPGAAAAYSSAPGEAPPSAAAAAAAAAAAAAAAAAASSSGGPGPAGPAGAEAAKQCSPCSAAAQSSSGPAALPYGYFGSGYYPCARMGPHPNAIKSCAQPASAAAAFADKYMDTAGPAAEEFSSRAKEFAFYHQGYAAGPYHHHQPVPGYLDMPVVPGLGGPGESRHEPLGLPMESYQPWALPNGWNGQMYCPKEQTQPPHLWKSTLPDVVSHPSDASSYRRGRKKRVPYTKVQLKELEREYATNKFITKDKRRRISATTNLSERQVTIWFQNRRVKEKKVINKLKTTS
# [4] = inhibitors of hydroxyurea-induced Chk1 phosphorylation, primary screen, imaging, HeLa, phospho-Chk1 antibody, percent positive cells (AID 1186); conditions: hydroxyurea-induced phospho-Chk1 immunofluorescence imaging, higher = more signal
# [5] = inhibitors of hydroxyurea-induced Chk1 phosphorylation, primary screen, imaging, HeLa, phospho-Chk1 nuclear intensity (AID 1187); conditions: hydroxyurea-induced phospho-Chk1 immunofluorescence imaging, higher = more signal
Compound,composite z-score [1],composite z-score (XIP peptide (Xip251-270)),z-score [2],z-score [3],z-score [4],z-score [5]
C[N+](C)(C)CCCCCCNC(=O)[C@@H]1C[C@@H]2C(=O)N[C@@H](CCCC[N+](C)(C)C)C(=O)N2[C@@H]1c1ccc(O)cc1,0.134 (inactive) and 0.316 (inactive),0.907 and 0.898,0.202 and -0.0272,-0.929 (inactive) and -2.3 (inactive),0.556 (inactive) and 0.31 (inactive),0.424 (inactive) and 0.327 (inactive)
C=CCN(CCCC)C(=O)C1N(c2c(Cl)cccc2CO)C(=O)C2C(C(=O)O)C3C=CC21O3 (centres undefined),-0.523 (inactive) and -0.356 (inactive),0.222 and 0.152,-1.23 and -1.7,-1.12 (inactive) and -1.43 (inactive),0.304 (inactive) and -0.273 (inactive),0.151 (inactive) and 0.131 (inactive)
CC(CO)N1C(=O)[C@@H]2C3C(=O)OCCC=C[C@H]3OC23C=CCN(c2ccc4ccccc4c2)C(=O)[C@@H]13 (some centres undefined),0.62 (inactive) and -0.143 (inactive),0.713 and 0.135,-0.526 and 0.0547,-6.14 (inactive) and -5.9 (inactive),-0.437 (inactive) and 0.0615 (inactive),0.0032 (inactive) and 0.0969 (inactive)
C=CC[C@@H](O)c1ccc(O)c(F)c1,-0.316 (inactive) and -0.555 (inactive),0.849 and -1.57,0.408 and -0.881,-2.13 (inactive) and -0.155 (inactive),-0.0057 (inactive) and -0.138 (inactive),-0.268 (inactive) and -0.321 (inactive)
C=CCN(C(=O)C1N(c2c(Cl)cccc2CO)C(=O)C2C(C(=O)O)C3C=CC21O3)C(C)(C)C (centres undefined),0.13 (inactive) and -0.96 (inactive),0.106 and -0.591,-1.76 and 0.0813,-1.56 (inactive) and 0.87 (inactive),-0.198 (inactive) and -0.391 (inactive),0.0398 (inactive) and 1.14 (inactive)
CC[C@@H]1C(Sc2ccccc2)C(C(=O)O)[C@H](c2ccc(C)cc2)N1S(=O)(=O)c1ccc(C)cc1 (some centres undefined),1.07 (inactive) and -0.215 (inactive),0.278 and 0.605,-0.606 and 0.251,-5.66 (inactive) and -4.34 (inactive),-0.114 (inactive) and -0.912 (inactive),-0.369 (inactive) and -0.714 (inactive)
C=CCN1C(=O)[C@]2(O[C@H](CCn3cc(CCO)nn3)[C@@H]([Si](C)(C)c3ccc(OC)cc3)[C@@H]2C)c2cc(N3C(=O)c4cccc5cccc3c45)ccc21,0.0184 (inactive) and 0.416 (inactive),0.577 and 0.719,-2.67 and -2.76,-5.18 (inactive) and -5.57 (inactive),-1.98 (inactive) and -1.13 (inactive),-1.8 (inactive) and -1.3 (inactive)
C=CCN(C(=O)C1N(c2ccc(CCO)cc2)C(=O)C2C(C(=O)O)C3C=CC21O3)c1ccc(OC)cc1 (centres undefined),0.777 (inactive) and -0.925 (inactive),0.936 and -0.824,-1.09 and -0.417,-1.87 (inactive) and -0.733 (inactive),-0.265 (inactive) and -0.271 (inactive),-0.268 (inactive) and -0.384 (inactive)
COC(=O)c1c2oc(c1C(=O)OC)C(=O)N[C@@H](Cc1ccccc1)Cn1cc(nn1)C1(CCCCC1)NC(=O)N[C@H](CO)CC2,0.398 (inactive) and -0.338 (inactive),0.762 and 0.215,0.53 and 1.25,-4.76 (inactive) and -2.08 (inactive),-0.496 (inactive) and 0.267 (inactive),0.184 (inactive) and 0.279 (inactive)
C=C[C@@H](OC)[C@H](O)c1ccc(OCCO)cc1,0.602 (inactive) and -0.746 (inactive),0.524 and 0.496,-0.748 and 0.0067,-0.717 (inactive) and -0.113 (inactive),-0.949 (inactive) and -0.429 (inactive),0.0246 (inactive) and 0.283 (inactive)
C=CCN(Cc1ccccc1)C(=O)C1N(CCCCCCO)C(=O)C2C(C(=O)O)C3C=CC21O3 (centres undefined),-0.0934 (inactive) and -0.383 (inactive),-0.673 and 0.372,0.865 and 1.05,-0.888 (inactive) and 0.0908 (inactive),0.909 (inactive) and 0.53 (inactive),0.798 (inactive) and 0.751 (inactive)
O=C1C[C@]2(c3ccc([N+](=O)[O-])cc3)C(=O)N(Cc3ccccc3)c3cc(CO)ccc3[C@H]2N1C1CCCCC1,-0.182 (inactive) and 0.877 (inactive),-0.242 and 0.519,1.04 and -1.97,-1.48 (inactive) and -3.19 (inactive),0.112 (inactive) and -0.427 (inactive),0.357 (inactive) and -0.265 (inactive)
C=C[C@@H](OC)[C@H](O)c1ccc(OC)c(O)c1,0.263 (inactive) and -0.18 (inactive),-0.531 and -1.37,-0.151 and -0.337,-0.828 (inactive) and 0.853 (inactive),0.719 (inactive) and -0.433 (inactive),-0.0654 (inactive) and 0.0937 (inactive)
C=CCN(C(=O)C(c1cccs1)N(C(=O)/C=C\C(=O)O)c1c(Cl)cccc1CO)c1ccc(OC)cc1 (centres undefined),0.861 (inactive) and 0.113 (inactive),-0.457 and -1.04,0.734 and 1.62,0.171 (inactive) and -1.67 (inactive),-0.0464 (inactive) and 0.245 (inactive),0.0355 (inactive) and 0.636 (inactive)
C=CCN(C(=O)C1N(CCCCCCO)C(=O)C2C(C(=O)O)C3C=CC21O3)C(C)(C)C (centres undefined),-0.501 (inactive) and -0.559 (inactive),0.429 and -1,-0.0557 and 0.444,-0.569 (inactive) and -2.68 (inactive),-0.178 (inactive) and -0.102 (inactive),-0.0517 (inactive) and 0.113 (inactive)
CC(C)OC(=O)C=C1C[C@@H](c2cccc(C(F)(F)F)c2)O[C@@H](c2cccc(C(F)(F)F)c2)O1,0.081 (inactive) and 0.769 (inactive),0.78 and 0.781,0.15 and -0.473,-2.72 (inactive) and -1.27 (inactive),-0.394 (inactive) and -0.391 (inactive),-0.854 (inactive) and -0.46 (inactive)
C[N+](C)(C)CCCCNC(=O)[C@@H]1C[C@@H]2C(=O)N[C@@H](CCCC[N+](C)(C)C)C(=O)N2[C@@H]1c1cccc(OCCO)c1,0.785 (inactive) and 1.87 (inactive),0.697 and 0.917,-0.0982 and -0.462,-0.648 (inactive) and -1.01 (inactive),-0.123 (inactive) and -0.528 (inactive),0.0051 (inactive) and -0.229 (inactive)
C=CCN(Cc1ccccc1)C(=O)C1N(c2ccc(CCO)cc2)C(=O)C2C(C(=O)O)C3C=CC21O3 (centres undefined),0.224 (inactive) and -0.96 (inactive),-0.726 and 0.918,-1.34 and -0.544,-0.61 (inactive) and -2.5 (inactive),0.127 (inactive) and -0.193 (inactive),-0.0077 (inactive) and -0.58 (inactive)
C=CCN(Cc1ccccc1)C(=O)C1N(CCOCCO)C(=O)C2C(C(=O)O)C3C=CC21O3 (centres undefined),0.463 (inactive) and -0.202 (inactive),-1.03 and -0.657,-0.506 and -0.253,0.429 (inactive) and -0.659 (inactive),-0.0844 (inactive) and 1.49 (inactive),0.031 (inactive) and 1.13 (inactive)

# Reference: PubChem BioAssay
